TSHR antagonist: Antagonists of the Thyroid Stimulating Hormone Receptor: HTS campaign; Thyrotropin receptor (Homo sapiens), P16473; TSHR-expressing cells, TSH-stimulated cAMP HTRF, 2 h; hits give low values; activity change, negative = inhibition, % at 11.5 µM; 330,000 compounds, 0.2% hits;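 active = activity change below a set negative limit, meaning inhibition stronger than a set level, cut at about -70% in these data; inconclusive = activity change between two set negative limits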
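Competitive HTRF cAMP read-out (cryptate anti-cAMP antibody, cAMP-d2; 30 min, room temperature) in freshly harvested TSHR cells. Compounds added before TSH at EC80 (4nM final), followed by 2 hours' incubation at 37 deg C.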
GLP-1R inv ag: qHTS of GLP-1 Receptor Inverse Agonists (Inhibition Mode); 410,000 compounds, 1.6% hits; AID 624417, 2012; Potency, µM (series often up to 38.3 µM), usual class: inhibitors; Glucagon-like peptide 1 receptor (Homo sapiens), P43220; HEK293 GLP-1R CRE-luciferase, luminescence, 24 h; GLP-1R form is constitutively active; also: nearly all actives have a fitted effect of over 55% in size
Target sequence (P43220 whole entry, looked up): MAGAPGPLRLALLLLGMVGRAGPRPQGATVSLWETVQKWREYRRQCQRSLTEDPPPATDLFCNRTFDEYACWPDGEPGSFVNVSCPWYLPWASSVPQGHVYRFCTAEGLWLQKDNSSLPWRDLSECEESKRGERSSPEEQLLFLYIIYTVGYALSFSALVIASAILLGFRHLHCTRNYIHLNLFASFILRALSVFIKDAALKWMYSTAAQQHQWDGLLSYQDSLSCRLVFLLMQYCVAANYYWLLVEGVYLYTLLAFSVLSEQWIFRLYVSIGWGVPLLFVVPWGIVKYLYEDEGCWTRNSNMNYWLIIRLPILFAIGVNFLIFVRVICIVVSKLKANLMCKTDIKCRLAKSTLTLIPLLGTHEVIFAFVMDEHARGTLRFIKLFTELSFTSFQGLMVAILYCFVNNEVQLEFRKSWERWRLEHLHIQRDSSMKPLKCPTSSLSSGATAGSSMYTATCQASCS
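Using stably transfected HEK293 (constitutively active GLP-1R, cAMP-luciferase reporter), compounds were incubated 24 hr and luciferase measured by luminescence.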
HEK293 tox: qHTS of GLP-1 Receptor Inverse Agonists: Cytotox Screen; HEK293 cAMP-luciferase reporter cells, luminescence, 24 h; Potency, µM (top dose mostly 38.3 µM), most hits filed as inhibitors; 410,000 compounds, 0.13% hits; AID 624418, 2012;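 also: loss of luciferase light is scored as toxicity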
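MLSMR compounds, 24 hr on cells at 37 deg C/5% CO2; luminescence after luciferase reagent (12 min RT). Inhibition counted as the undesired cytotoxic outcome.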
PTHR1 agonist: qHTS for PTHR1 Agonists: Primary Screen. Parathyroid hormone/parathyroid hormone-related peptide receptor (Homo sapiens), Q03431. HEK293 GP2 PTHR1 cells, GloSensor cAMP luminescence, 1 h. Potency, µM (highest dose often 115 µM), most hits filed as activators. 410,000 compounds, 0.075% hits. AID 743266, 2014; also: nearly all actives have a fitted effect of over 55% in size
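HEK-293-derived GP2 cells expressing PTHR1 and a GloSensor cAMP reporter, 3,000/well, plated overnight, given luciferin plus IBMX (each 0.5 mM as added) for 1 h at 37 °C, then compound for 1 h at 37 °C. Luminescence was read after 15 min at room temperature.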
GLP1R ag: qHTS of GLP-1 Receptor Agonists; Glucagon-like peptide 1 receptor (Homo sapiens), P43220; HEK293 GLP-1R CRE-luciferase, luminescence, 4-6 h; cells express a hypersensitive GLP-1R form; Potency, µM (doses to about 45.6 µM), usual class: activators; 380,000 compounds, 0.007% hits
A number is an active result; [ ] = another dose, or the depositor's remark. Only some compounds are listed: those with a hit (about 1.8% of all), similar ones and a draw of the others. Unless noted, calls follow the shape of the dose curve; as a rule, active = well fitted curve in the direction sought with a large enough effect; inconclusive = small, poorly fitted or top-dose-only effect, or another doubt; inactive = no such curve, though single readings can be large; an effect the other way counts as inactive or inconclusive.

How did Cc1ccc2c(c1)c1c(n2CC(O)CNC2CCCC2)CCCC1 (centres undefined) do in these assays?
TSHR antagonist: inactive; GLP-1R inv ag: 11.2µM; HEK293 tox: inconclusive; PTHR1 agonist: inactive; GLP1R ag: inactive

How did CCc1nnc(NC(=O)c2cc(=O)c3cc(C)c(C)cc3o2)s1 do in these assays?
GLP-1R inv ag: inactive; HEK293 tox: inactive; PTHR1 agonist: inactive

What do the screens show for `O=C(CSc1nnc(Cc2cccs2)n1C1CCCCC1)N1CCCc2ccccc21`?
TSHR antagonist: inactive; GLP-1R inv ag: 3.5µM; HEK293 tox: inconclusive; PTHR1 agonist: inactive; GLP1R ag: inactive

Results for O=C(NCCCCc1ccccc1)c1cccc(NC(=O)C2CCC2)c1 ?
GLP-1R inv ag: inactive; HEK293 tox: inactive; PTHR1 agonist: inactive; GLP1R ag: inactive

How did O=C(NCCc1ccccc1)c1ccc2c(c1)N(Cc1ccccc1Cl)C(=O)c1ccccc1S2 do in these assays?
GLP-1R inv ag: inconclusive; HEK293 tox: inactive; PTHR1 agonist: inactive

How did CCN(CCCNC(=O)CCc1nc(-c2ccc(C)cc2)no1)c1cccc(C)c1 do in these assays?
TSHR antagonist: inactive; GLP-1R inv ag: 10µM; HEK293 tox: inactive; PTHR1 agonist: inactive; GLP1R ag: inactive

What do the screens show for `CCCCOc1ccc(C(=O)NCCS(=O)(=O)N2CCN(c3ccccc3OC)CC2)cc1`?
GLP-1R inv ag: 10µM; HEK293 tox: inactive; PTHR1 agonist: inactive

What do the screens show for `O=C(Nc1ccc(Cl)c(Cl)c1)C1=Cc2ccccc2OC1`?
TSHR antagonist: inconclusive; GLP-1R inv ag: 10µM; HEK293 tox: inactive; PTHR1 agonist: inactive; GLP1R ag: inactive

Results for O=C1c2ccccc2C(=O)c2c1cccc2N1CCCC1 ?
TSHR antagonist: inactive; GLP-1R inv ag: inconclusive; HEK293 tox: inconclusive; PTHR1 agonist: inactive; GLP1R ag: inactive

How did COc1ccc(NC(=O)Cn2c(=O)n(-c3cccc(C)c3)c(=O)c3c2c2cc(C)ccc2n3C)cc1Cl do in these assays?
GLP-1R inv ag: inactive; HEK293 tox: inactive; PTHR1 agonist: inactive

Results for COc1ccccc1C(=O)NCCSc1c(C)[nH]c2ccccc12 ?
GLP-1R inv ag: inconclusive; HEK293 tox: inactive; PTHR1 agonist: inactive

How did O=C(c1cccn1-c1nnc(N2CCCCC2)s1)N1CCN(c2ccc(Cl)cc2)CC1 do in these assays?
GLP-1R inv ag: inactive; HEK293 tox: inactive; PTHR1 agonist: inactive

How did CCN1CCN(c2cc(C(C)C)nc3c(-c4ccccc4)c(C)nn23)CC1 do in these assays?
TSHR antagonist: inactive; GLP-1R inv ag: 4µM; HEK293 tox: inconclusive; PTHR1 agonist: inactive; GLP1R ag: inactive

What do the screens show for `S=c1[nH]cnc2sc(-c3ccccc3)cc12`?
TSHR antagonist: inactive; GLP-1R inv ag: inactive; HEK293 tox: 5.62µM; PTHR1 agonist: inactive; GLP1R ag: inactive

Results for O=C(CSc1nnc(-c2ccc(F)cc2)o1)N1CCCc2ccccc21 ?
GLP-1R inv ag: inconclusive; HEK293 tox: inactive; PTHR1 agonist: inactive

What do the screens show for `Cc1cc(C(C)(C)C)c(O)c(C(C)(C)C)c1`?
TSHR antagonist: inactive; GLP-1R inv ag: inactive; HEK293 tox: inactive; PTHR1 agonist: inactive; GLP1R ag: inactive

What do the screens show for `O=C(Cc1ccccc1F)Nc1nc(-c2ccc(F)cc2)cs1`?
TSHR antagonist: inactive; GLP-1R inv ag: 8.9µM; HEK293 tox: inactive; PTHR1 agonist: inactive; GLP1R ag: inactive

How did Cc1cc(C)c(NC(=O)C2CCN(S(=O)(=O)c3c(C)noc3/C=C/c3ccccc3F)CC2)c(C)c1 do in these assays?
GLP-1R inv ag: inactive; HEK293 tox: inactive; PTHR1 agonist: inactive

Results for C/C(=N\NC(=S)Nc1ccccc1C)c1ccc(O)cc1 ?
TSHR antagonist: inactive; GLP-1R inv ag: 10µM; HEK293 tox: inconclusive; PTHR1 agonist: inactive; GLP1R ag: inactive

What do the screens show for `CCCC1=Nc2cc(C(=O)NCc3ccccc3)ccc2Sc2ccccc21`?
GLP-1R inv ag: 4µM; HEK293 tox: inactive; PTHR1 agonist: inactive

How did Cc1cc(C)c(NC(=O)Cn2c(=O)n(CCC(=O)NCc3ccccc3Cl)c(=O)c3sccc32)c(C)c1 do in these assays?
GLP-1R inv ag: inactive; HEK293 tox: inactive; PTHR1 agonist: inactive

What do the screens show for `CCCN(CCC)C(=O)Cn1c(=O)n(Cc2ccc(C(=O)NCCc3ccc(OC)c(OC)c3)cc2)c(=O)c2ccccc21`?
GLP-1R inv ag: inactive; HEK293 tox: inactive; PTHR1 agonist: inconclusive; GLP1R ag: inactive

What do the screens show for `CCN(C(=O)CSc1nc(-c2ccccc2)no1)c1cccc(C)c1`?
GLP-1R inv ag: 1.3µM; HEK293 tox: inactive; PTHR1 agonist: inactive

What do the screens show for `CC(C)Oc1cc(F)ccc1-c1cc(C(=O)Nc2ccc(C(C)C)cc2)[nH]n1`?
GLP-1R inv ag: inconclusive; HEK293 tox: inactive; PTHR1 agonist: inactive; GLP1R ag: inactive

What do the screens show for `COc1ccc(N(Cc2cccs2)C(=O)COc2cccc(Cl)c2)cc1`?
GLP-1R inv ag: 14µM; HEK293 tox: inactive; PTHR1 agonist: inactive

How did CCN(CC)S(=O)(=O)c1ccc(N/N=C(\C)c2ccc(OC)cc2O)nc1 do in these assays?
TSHR antagonist: inactive; GLP-1R inv ag: 2.5µM; HEK293 tox: inconclusive; PTHR1 agonist: inactive; GLP1R ag: inactive

Results for Cc1ccccc1NC(=O)c1oc2c(c1C)-c1nn(Cc3cccc(Cl)c3)cc1CC2 ?
GLP-1R inv ag: inconclusive; HEK293 tox: inactive; PTHR1 agonist: inactive

What do the screens show for `COc1ccc2[nH]c3c(c2c1)CCN1C(=O)C(CC(=O)NCC24CC5CC(CC(C5)C2)C4)C[C@H](C(=O)N(C(C)C)C(C)C)[C@@]31C` (some centres undefined)?
TSHR antagonist: inactive; GLP-1R inv ag: 10µM; HEK293 tox: inactive; PTHR1 agonist: inactive; GLP1R ag: inactive

How did CCCN1C(=O)C(NC(=O)c2ccccc2OC)(C(F)(F)F)C(C(=O)OC)=C1C (centres undefined) do in these assays?
GLP-1R inv ag: inactive; HEK293 tox: inactive; PTHR1 agonist: inactive

What do the screens show for `O=c1c2ccccc2sc2c(CO)ccc(NCCN3CCCCC3)c12`?
GLP-1R inv ag: 10µM; HEK293 tox: 7.9µM; PTHR1 agonist: inactive; GLP1R ag: inactive

How did C/C(=N\NC(=O)c1cc(C)nc2ccccc12)c1ccccn1 do in these assays?
TSHR antagonist: inactive; GLP-1R inv ag: inconclusive; HEK293 tox: 3.2µM; PTHR1 agonist: inactive; GLP1R ag: inactive

What do the screens show for `COc1ccc(C=C(C(=O)c2ccccc2)C(=O)c2ccccc2)cc1`?
GLP-1R inv ag: inconclusive; HEK293 tox: inactive; PTHR1 agonist: inactive; GLP1R ag: inactive

Screening results from PubChem BioAssay.
